Data as given in PubChem BioAssay (NCATS).
“And” between values parts separate entries of the source, which are not always exact repeats. Identical values can stand only once. Inconclusive results are not listed. Where a call stands in place of a potency, no number is given. A number with no mark means an inactive call. The source made the active and inactive calls. Calls follow the shape of the dose curve; as a rule, active = well fitted cell-killing curve with a large enough effect; inconclusive = small, poorly fitted or top-dose-only effect, or effect the other way; inactive = no such curve, though single readings can be large or run the other way.

Assay: Viability qHTS for spleen associated tyrosine kinase inhibitor (SYKi) naive MV4-11 cells (AID 1963823); also: nearly all actives have a fitted effect of over 40% in size
Conditions: MV4-11 AML viability, CellTiter-Glo luminescence, 72 h; series mostly up to 45 µM
Method in brief: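 SYKi-naive MV4-11 AML cells, 500 per well, were exposed to library compounds for 72 hr at 37 C, 5% CO2. Viability was then read by CellTiter-Glo luminescence after 10 min at room temperature.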
Potency is read from the fitted curve at half-maximal effect.

| SMILES | Potency |
| --- | --- |
| NC(CS)C(=O)O (stereo not given) | inactive |
| C[C@H]1CNC(=O)c2cnn3ccc(nc23)N[C@H](C)c2cc(F)ccc2O1 | 525 nM (active) |
| O=C(c1ccccc1)c1ccccc1 | inactive |
| COC(=O)[C@@H](N)Cc1ccc(O)c(O)c1 | inactive |
| CCCc1ccc(OCC(=O)N2CCN(C(=O)COc3ccc(CCC)cc3OC)CC2)c(OC)c1 | inactive |

Assay: Viability qHTS for spleen associated tyrosine kinase inhibitor (SYKi) drug resistant MV4-11 cells (AID 1963824); also: nearly all actives have a fitted effect of over 35% in size
Conditions: SYKi-resistant MV4-11 viability, CellTiter-Glo, 72 h; series mostly up to 45 µM
Method in brief: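 SYK inhibitor-resistant MV4-11 AML cells, 500 per well, added to predispensed compounds and incubated 72 hr at 37 C, 5% CO2. Viability measured by CellTiter-Glo luminescence after 10 min at room temperature.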

| SMILES | Potency | viability, % of control |
| --- | --- | --- |
| O=C(CCCl)NCCc1ccccc1 | inactive | – |
| NC1=N[C@@]2(c3cc(NC(=O)c4ccc(F)cn4)ccc3F)COC[C@H]2CS1 | 14800 nM (active) | – |
| C[C@H]1[C@H]2CC[C@H]3[C@@H]4CC=C5C[C@@H](N(C)C)CC[C@]5(C)[C@H]4CC[C@]23CN1C | inactive | – |
| CC(=O)Nc1ccc(CC(=O)O)cc1 | inactive | – |
| O=C(CCl)Nc1cccc(NC2=NS(=O)(=O)c3ccccc32)c1 | 2630 nM (active) | – |
| FC(F)(F)c1ccc(CNc2ccc(Cc3c[nH]c4ncccc34)cn2)cc1 | 206 nM (active) and 291 nM (active) | – |
| COc1cc2c(cc1OC)CN(CCc1ccc(-n3nnc(-c4cc(OC)c(OC)cc4NC(=O)c4cc(=O)c5ccccc5o4)n3)cc1)CC2 | – | 98% [at 0.588 µM] |
| OC[C@H]1O[C@@H](S[C@@H]2O[C@H](CO)[C@H](O)[C@H](n3cc(-c4cccc(F)c4)nn3)[C@H]2O)[C@H](O)[C@@H](n2cc(-c3cccc(F)c3)nn2)[C@H]1O | inactive | – |
| NC(=O)c1nc(F)c[nH]c1=O | inactive | – |
| CCN(CC)C(=O)/C(C#N)=C/c1cc(O)c(O)c([N+](=O)[O-])c1 | 16800 nM (active) | – |
| COc1ccc(/C(C)=C/C(=O)O)c(OC)c1 | inactive | – |
| NCCCC[C@H](N[C@@H](CCc1ccccc1)C(=O)O)C(=O)N1CCC[C@H]1C(=O)O | inactive | – |
| Cc1ccc(C(=O)Nc2ccc(CN3CCN(C)CC3)c(C(F)(F)F)c2)cc1C#Cc1cnc2[nH]ncc2c1 | inactive | – |
| Cc1cc(C)cc(NC(=O)Cc2ccc(OC(C)(C)C(=O)O)cc2)c1 | inactive | – |
| CCN(c1cc(C#CCN2CCOCC2)cc(C(=O)NCc2c(C)cc(C)[nH]c2=O)c1C)C1CCC(N(C)CCOC)CC1 (stereo not given) | inactive | – |
| CC[C@]1(O)CC2CN(CCc3c([nH]c4ccccc34)[C@@](C(=O)OC)(c3cc4c(cc3OC)N(C)[C@H]3[C@@](O)(C(=O)OC)[C@H](OC(C)=O)[C@]5(CC)C=CCN6CC[C@]43[C@@H]65)C2)C1 (stereo not given in full) | 65.1 nM (active) and 33.2 nM (active) | – |
| O=C(Nc1ccnc(NC(=O)C2CC2)c1)c1c(Cl)cccc1Cl | 4680 nM (active) | – |
| CC1(C)S[C@H]2[C@H](NC(=O)[C@@H](N)c3ccc(O)cc3)C(=O)N2[C@H]1C(=O)O | inactive | – |
| CC(=O)Oc1cccc(O)c1 | inactive | – |
| CC[C@@H](C)Nc1cc(C(=O)NC2CC3CCC(C2)N3c2ccc(C(=O)C3CC3)cn2)c(C)cc1C(N)=O (stereo not given in full) | 20.6 nM (active) | – |

| SMILES | Potency | viability, % of control |
| --- | --- | --- |
| CC1=C(/C=C/C(C)=C/C=C/C(C)=C/C(=O)O)C(C)(C)CCC1 | 1.06 µM (active) and 468 nM (active) | – |
| [2H]C([2H])([2H])C(O)([C@@H](C)/C=C/[C@@H](C)[C@H]1CC[C@H]2/C(=C/C=C3C[C@@H](O)C[C@H](O)C3)CCC[C@]12C)C([2H])([2H])[2H] | 468 nM (active) | – |
| CC(/C=C/[C@@H]1C[C@]1(C)c1ccc2c(c1)C(C)(C)CCC2(C)C)=C\C(=O)O | 468 nM (active) | – |
| Cc1c(F)cc(C(=O)NC2CC2)cc1-c1ccc(C(=O)NCC(C)(C)C)cn1 | 461 nM (active) | – |
| CC1=C(C(=O)O)N2C(=O)[C@@H](NC(=O)[C@H](N)c3ccc(O)cc3)[C@H]2SC1 | inactive | – |
| CN1CCN(C(=O)c2ccc(-c3ccc4c(C=O)c(O)ccc4c3)s2)CC1 | 14800 nM (active) | – |
| NC(=O)NNc1ccccc1 | inactive | – |
| O=C(O)CNC(=O)c1nc(Cl)c2ccccc2c1O | inactive | – |
| CN(C)C/C=C/C(=O)Nc1cccc(C(=O)Nc2cccc(Nc3ncc(Cl)c(-c4c[nH]c5ccccc45)n3)c2)c1 | 3.7 nM (active) | – |
| CCCC1(CCC)CCC2(CCN(CCCN(CC)CC)C2)CC1 | 2310 nM (active) | – |
| CCOC(=O)c1cc(=O)c2c(OCC(COc3cccc4oc(C(=O)OCC)cc(=O)c34)OC(=O)[C@@H](N)CCCCN)cccc2o1 | inactive | – |
| NCC[C@H](O)C(=O)N[C@@H]1C[C@H](N)[C@@H](O[C@H]2O[C@H](CN)[C@@H](O)[C@H](O)[C@@H]2O)[C@H](O)[C@@H]1O[C@H]1O[C@H](CO)[C@@H](O)[C@H](N)[C@@H]1O | – | 95% [at 0.588 µM] |
| O=S1(=O)OC(c2ccc(O)cc2)(c2ccc(O)cc2)c2ccccc21 | inactive | – |
| CNCCn1c(=O)c2cc(OC)c(OC)cc2c2cnc3cc4c(cc3c21)OCO4 | 12.1 nM (active) | – |
| CCC(CC)CC1(C(=O)Nc2ccccc2SC(=O)C(C)C)CCCCC1 | inactive | – |
| NC(CS)C(=O)O (stereo not given) | inactive | – |
| C[C@H]1CNC(=O)c2cnn3ccc(nc23)N[C@H](C)c2cc(F)ccc2O1 | 934 nM (active) | – |
| O=C(c1ccccc1)c1ccccc1 | inactive | – |
| COC(=O)[C@@H](N)Cc1ccc(O)c(O)c1 | inactive | – |
| CCCc1ccc(OCC(=O)N2CCN(C(=O)COc3ccc(CCC)cc3OC)CC2)c(OC)c1 | inactive | – |
